Only some compounds are listed: those with a hit (about 6.5% of all), similar ones and a draw of the others.
VACV Venus inh: inhibitors of vaccinia virus (Venus reporter). Vaccinia virus Venus reporter expression, fluorescence. Potency, µM (titrated, usually from 36.5 µM), usual class: inhibitors. 330,000 compounds, 0.46% hits; calls by dose curve; tested in A549 cells; also: nearly all actives have a fitted effect of over 30% in size
Marburg entry inh: blocks Marburg virus binding to or entry into cells; Potency, µM (doses to about 37.8 µM), most hits filed as inhibitors; 300,000 compounds, 1.8% hits; Marburg virus pseudotyped entry inhibition, cell reporter; calls by dose curve; tested in HEK293 cells
HCMV inh: blocks human cytomegalovirus replication; HFF cells, HCMV-luciferase reporter, 72 h; active compounds read low; 410,000 compounds, 4.5% hits; activity change, negative = inhibition, % at 57.5 µM; AID 1259415; in the data active = activity change below about -60%; inconclusive = no clear call, values can overlap the other calls; inactive = above about -39%
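HFF cells seeded 16 h at 37C, treated with compounds, infected with luciferase-reporter HCMV at MOI 1 PFU/cell; luciferase read at 72 h post infection, normalized to buffer-only and Salinomycin controls.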
FMDV antiviral: antivirals against foot and mouth disease virus; Potency, µM (series often up to 57.9 µM), hits mostly inhibitors; 410,000 compounds, 1.2% hits; AID 1159524; FMDV antiviral cell-based qHTS; calls by dose curve; tested in HEK293T cells; also: read-out not given here; nearly all actives have a fitted effect of over 45% in size
Lassa entry inh: inhibitors of Lassa virus binding or cell entry. 300,000 compounds, 1.2% hits. Potency, µM (series often up to 37.9 µM), hits mostly inhibitors. AID 540256. Lassa virus pseudotype entry inhibition, cell reporter; calls by dose curve; tested in HEK293 cells; also: nearly all actives have a fitted effect of over 50% in size
VACV mCherry inh: inhibitors of vaccinia virus infection (mCherry reporter signal) | AID 720579 | 310,000 compounds, 0.63% hits | Potency, µM (series often up to 36.5 µM), usual class: inhibitors | Vaccinia virus mCherry reporter infection, fluorescence; calls by dose curve; tested in A549 cells; also: nearly all actives have a fitted effect of over 35% in size
A number is an active result; ! = not confirmed by another sample; [ ] = dose if it differs, or a comment.

Results for CCCSc1ccc(C(=O)Nc2ccc(F)cc2F)cn1 ?
VACV Venus inh: inactive; Marburg entry inh: inconclusive; HCMV inh: -62; FMDV antiviral: inactive; Lassa entry inh: inactive; VACV mCherry inh: inactive

What do the screens show for `Cc1ccc(-c2cc(C(=O)N/N=C/c3c(C)nn(-c4ccccc4)c3C)n[nH]2)s1`?
Marburg entry inh: inconclusive; HCMV inh: -91.9; FMDV antiviral: inconclusive; Lassa entry inh: 8.2µM

Results for O=[N+]([O-])c1ccc(Oc2ccc(S(=O)(=O)N3CCCCC3)cc2)cc1 ?
VACV Venus inh: inactive; Marburg entry inh: inconclusive; HCMV inh: -63; FMDV antiviral: inconclusive; Lassa entry inh: inactive; VACV mCherry inh: inactive

What do the screens show for `CCOc1ccccc1CN1CCC(Oc2ccc(C(=O)NCc3ccccn3)cc2)CC1`?
HCMV inh: inactive; FMDV antiviral: inactive

How did Cc1nnc(N(CCC#N)CCC#N)s1 do in these assays?
VACV Venus inh: inactive; Marburg entry inh: inconclusive; HCMV inh: -71.7; FMDV antiviral: inactive; Lassa entry inh: inactive; VACV mCherry inh: inactive[1.46 µM]

Results for C=CCN1C(=O)C(Cc2ccc(OCC)cc2)S/C1=N\N=C\c1cccs1 (centres undefined) ?
VACV Venus inh: inactive; Marburg entry inh: inactive; HCMV inh: inactive; FMDV antiviral: inactive; Lassa entry inh: 11µM

How did CC(C)CCNC(=O)Cn1nc(N2CCN(c3ccccc3)CC2)ccc1=O do in these assays?
VACV Venus inh: inactive; HCMV inh: inactive; FMDV antiviral: inactive; Lassa entry inh: inactive; VACV mCherry inh: inactive

How did CCN(CC)CCN(C(=O)CCS(=O)(=O)c1ccccc1)c1nc2c(C)cc(C)cc2s1 do in these assays?
VACV Venus inh: inconclusive; Marburg entry inh: inconclusive; HCMV inh: inconclusive; FMDV antiviral: inactive; Lassa entry inh: inconclusive; VACV mCherry inh: 14.1µM

How did Nc1nnc(SCc2ccc(F)cc2)s1 do in these assays?
Marburg entry inh: inactive; HCMV inh: inactive; FMDV antiviral: inactive; Lassa entry inh: inconclusive

Results for O=C(O)/C=C/C(=O)N1N=C(c2ccco2)CC1c1ccco1 (centres undefined) ?
VACV Venus inh: inactive; Marburg entry inh: inconclusive; HCMV inh: inactive; FMDV antiviral: inactive; Lassa entry inh: inconclusive; VACV mCherry inh: inactive

Results for O=C(Nc1ccccc1Br)c1cc(=O)c2ccccc2o1 ?
VACV Venus inh: inactive; Marburg entry inh: inconclusive; HCMV inh: inactive; FMDV antiviral: inactive; Lassa entry inh: inactive; VACV mCherry inh: inactive

Results for Cc1c(NC(=O)c2ccc(N3CCC(C)CC3)c([N+](=O)[O-])c2)cccc1-c1nc2ccccc2o1 ?
VACV Venus inh: inactive; Marburg entry inh: inactive; HCMV inh: inactive; FMDV antiviral: inactive; Lassa entry inh: inactive; VACV mCherry inh: inactive

What do the screens show for `O=C(Nc1ccccc1F)C1CCCN1S(=O)(=O)c1ccc(Cl)cc1` (centres undefined)?
HCMV inh: inconclusive; FMDV antiviral: inactive

Results for COc1ccc(NC(=O)CC2C(=O)N(C)C(=S)N2Cc2ccc3c(c2)OCO3)cc1 (centres undefined) ?
VACV Venus inh: inactive; Marburg entry inh: 11.2µM; HCMV inh: inactive; FMDV antiviral: inactive; Lassa entry inh: inactive; VACV mCherry inh: inactive

How did Cc1cccc(N(Cc2cc3ccccc3[nH]c2=O)S(=O)(=O)c2ccccc2)c1 do in these assays?
VACV Venus inh: inactive; Marburg entry inh: inactive; HCMV inh: inconclusive; FMDV antiviral: inconclusive; Lassa entry inh: inactive; VACV mCherry inh: inactive

Results for O=[N+]([O-])c1ccc(-c2csc(N3CCc4ccccc4C3)n2)cc1 ?
VACV Venus inh: inactive; Marburg entry inh: inactive; HCMV inh: inactive; FMDV antiviral: inactive; Lassa entry inh: inactive; VACV mCherry inh: inactive

How did Cc1nc2c(c3c1[nH]c1ccccc13)C(O)CC(C)(C)C2 (centres undefined) do in these assays?
VACV Venus inh: inactive; Marburg entry inh: inconclusive; HCMV inh: -90; FMDV antiviral: inconclusive; Lassa entry inh: inconclusive; VACV mCherry inh: inconclusive

How did Cc1c(C(=O)N(C)Cc2cccc3ncccc23)cnn1-c1nccc(-c2ccccc2F)n1 do in these assays?
VACV Venus inh: inactive; FMDV antiviral: inactive; VACV mCherry inh: inactive

What do the screens show for `CC(C)c1ccc(C2NC(=S)NC3=C2C(=O)CC(C)(C)C3)cc1` (centres undefined)?
VACV Venus inh: inactive; Marburg entry inh: inactive; HCMV inh: -71; FMDV antiviral: inactive; Lassa entry inh: inactive; VACV mCherry inh: inactive

Results for c1ccc2cnccc2c1 ?
VACV Venus inh: inactive; VACV mCherry inh: inactive

What do the screens show for `COc1ccc(NC(=O)Cn2nnc(C(=O)NCCc3ccccc3)c2N)cc1`?
VACV Venus inh: inactive; Marburg entry inh: inactive; HCMV inh: -64!; FMDV antiviral: inactive; Lassa entry inh: inactive; VACV mCherry inh: inactive

What do the screens show for `CCc1ccc(-c2nc(CSCC(=O)NC3CC3)c(C)o2)cc1`?
VACV Venus inh: inactive; Marburg entry inh: 5µM; HCMV inh: -74; FMDV antiviral: inactive; Lassa entry inh: inconclusive; VACV mCherry inh: inactive

What do the screens show for `C[N+]1(CC(=O)NNc2c3ccccc3nc3ccccc23)CCOCC1`?
HCMV inh: -96

What do the screens show for `CCOC(=O)c1cccc2c1-c1ccccc1/C2=N/O`?
VACV Venus inh: inconclusive; Marburg entry inh: inactive; HCMV inh: -71.0; Lassa entry inh: inactive; VACV mCherry inh: inconclusive

Results for CCN1CCN(c2cc(C)c3cc(NC(=S)N4CCN(c5ccccc5)CC4)ccc3n2)CC1 ?
VACV Venus inh: inactive; Marburg entry inh: inconclusive; HCMV inh: -61; FMDV antiviral: inactive; Lassa entry inh: inactive; VACV mCherry inh: inactive

How did CC(COc1ccc(/C=C/c2ccccc2)cc1)[N+](C)(C)C (centres undefined) do in these assays?
VACV Venus inh: inactive; Marburg entry inh: inconclusive; HCMV inh: -96; FMDV antiviral: inactive; Lassa entry inh: inconclusive; VACV mCherry inh: inactive

Results for C#CCOCCOCCOCCNc1nc(N2CCN(C(=O)CCCCCCCCCCNC(=O)[C@@H]([C@H](C)O)n3cc(C)nn3)CC2)nc(N2CCN(C(=O)CCCCCCCCCCNC(=O)[C@@H]([C@H](C)O)n3cc(C)nn3)CC2)n1 ?
VACV Venus inh: inconclusive; HCMV inh: -74; FMDV antiviral: inactive; VACV mCherry inh: inactive

Results for Cc1cc(C)cc(NC(=S)NCCc2ccc(S(N)(=O)=O)cc2)c1 ?
VACV Venus inh: inactive; Marburg entry inh: inactive; HCMV inh: inactive; FMDV antiviral: inactive; Lassa entry inh: inactive; VACV mCherry inh: inactive

Compound activity as filed in PubChem BioAssay.
